Source: PubChem
An excerpt weighted towards active compounds, which were near 6% of everything screened.
D1 agonist = Allosteric Agonists of the Human D1 Dopamine Receptor: qHTS | D(1A) dopamine receptor (Homo sapiens), P21728 | HEK293 T-REx D1 cells, calcium flux, agonist mode | activation, % at 2 µM | actives 1% (n = 360,000) | AID 504660, 2011; in the data active = activation above about 30%; also: 0% is about no effect
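Tetracycline-induced HEK293 TREx D1 cells, force-coupled to calcium signalling, were dye-loaded with a no-wash calcium kit. Compound was pin-added after a 10 s baseline. Fluorescence was read kinetically at 1 cycle/s for 180 s, with calcium rises flagged as agonism.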
DRD3 antagonist = qHTS of D3 Dopamine Receptor Antagonist: qHTS; D(3) dopamine receptor (Homo sapiens), P35462; D3R cells, DiscoveRx beta-arrestin luminescence, antagonist mode; hits give low values; max response, negative = inhibition, %; actives 2.5% (n = 360,000); in the data active = max response below about -50%; also: % is scaled to controls: 0 for no effect and ±100 for the full control effect
Target sequence (P35462 whole entry, looked up): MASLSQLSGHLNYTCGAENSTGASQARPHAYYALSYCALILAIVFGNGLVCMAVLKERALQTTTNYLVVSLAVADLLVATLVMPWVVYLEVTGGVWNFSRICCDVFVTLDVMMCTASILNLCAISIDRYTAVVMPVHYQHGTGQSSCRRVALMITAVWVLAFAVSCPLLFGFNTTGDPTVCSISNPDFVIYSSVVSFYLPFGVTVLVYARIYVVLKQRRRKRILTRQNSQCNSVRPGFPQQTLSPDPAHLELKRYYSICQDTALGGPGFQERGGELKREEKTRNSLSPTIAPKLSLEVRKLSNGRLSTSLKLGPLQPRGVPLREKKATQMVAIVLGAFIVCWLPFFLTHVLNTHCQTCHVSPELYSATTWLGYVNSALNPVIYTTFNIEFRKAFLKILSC
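Cells plated overnight at 1500 cells/well, then exposed to library compounds with dopamine controls for 90 minutes at 37 degrees C. DiscoveRx reagent added for 30–60 minutes at room temperature; luminescence read, quantitative HTS format.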
D1 antagonist = Antagonist of Human D 1 Dopamine Receptor: qHTS | AID 504652, 2011 | activity change, negative = inhibition, % at 10 µM | HEK293 TREx D1 cells, calcium flux, dopamine EC80; hits give low values | D(1A) dopamine receptor (Homo sapiens), P21728 | actives 3.2% (n = 360,000); in the data active = activity change below about -30%; also: % is scaled to controls: 0 for no effect and ±100 for the full control effect
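Calcium flux readout: force-coupled, inducible Hek293 Trex D1 line, cells induced overnight at 30 C with tetracycline, dye-loaded 30–90 min at RT. Antagonism scored against EC80 dopamine challenge given 180 s after compound.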
DRD3 agonist = qHTS of D3 Dopamine Receptor Agonist: qHTS | D(3) dopamine receptor (Homo sapiens), P35462 | D3R DiscoveRx beta-arrestin cells, luminescence, 90 min | max activation, % | actives 0.58% (n = 410,000); in the data active = max activation above about 30%; also: 0% is about no effect
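Cells at 1500/well, incubated overnight, then treated with pinned compounds (dopamine as control) for 90 min at 37 degrees C. DiscoveRx reagent added for 30 - 60 minutes at room temperature; luminescence read.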
D1 potentiator = Potentiators of Human D1 Dopamine Receptor: qHTS; D(1A) dopamine receptor (Homo sapiens), P21728; HEK293 TREx D1 cells, calcium flux, dopamine EC20 potentiation; potentiation, % at 10 µM; actives 0.036% (n = 360,000); in the data active = potentiation above about 30%; also: 0% is about no effect
The depositor's hits bear a star; ? = inconclusive; · = no result shown; ! = a repeat was not active.

SMILES	D1 agonist	DRD3 antagonist	D1 antagonist	DRD3 agonist	D1 potentiator
CCOC(=O)c1ccc(NC(=O)C(C)Sc2nc(=O)cc(N)n2CCc2ccccc2)cc1 (stereo unspecified)	-1	·	-2	5	-4
COc1cccc(C2NC(c3cccc(OC)c3O)C(C)C(=O)C2C)c1O (stereo unspecified)	0	13	12	30*	3
COc1ccc2cc(C(=O)Nc3ccc(Cl)cc3)sc(=O)c2c1OC	4	-69*	23	-29	1
COc1ccccc1N1CCN(S(=O)(=O)c2c(C)[nH]c(=O)[nH]c2=O)CC1	2	11	5	0	-4
C=C1C(=O)O[C@H]2[C@H]1[C@H](OC(=O)/C(C)=C\C)C[C@]1(CO1)[C@@H]1[C@H](OC(C)=O)C=C(C)[C@]21O	·	0	·	5	·
CCOc1ccc(C(=O)NCc2nc(-c3ccc(Cl)cc3)no2)cc1OCC	4	·	3	-8	-3
CCOC(=O)C1CCCN(Cc2ccc(OC)c(OCc3ccccc3)c2)C1 (stereo unspecified)	0	-84*	-2	-28	-4
CCNC(=S)NNC(=O)c1cccn(Cc2ccc(Cl)cc2Cl)c1=O	·	-59*	·	-5	·
CC1=C(C(=O)OCC(Cl)(Cl)Cl)N2C(=O)C(NC(=O)Cc3ccccc3)C2SC1 (stereo unspecified)	26	7	-34*	1	-10
COCC(=O)Oc1cc(-c2ccc(C)cc2C)c(OC(=O)COC)c(-c2ccc(C)cc2C)c1	·	0	·	0	·
COc1cccc(N2CC(NS(=O)(=O)c3ccc4ccccc4c3)CC2=O)c1 (stereo unspecified)	31*	4	-21	0	-3
CCOc1ccc(C(=O)c2cn(CC(=O)Nc3ccc(OC)cc3)c3cc4c(cc3c2=O)OCO4)cc1	2	·	-9	-4	2
CCCSCCCNC(=O)CN1C(=O)COc2ccc(S(=O)(=O)N3CCCC3)cc21	2	16	-38*!	2	3
CCC(C(=O)NC(=O)NC(C)=O)c1ccccc1 (stereo unspecified)	·	·	·	-3	·
Cn1nccc1/C=C(/C#N)S(=O)(=O)c1ccccc1	3	-56*	-1	1	0
C/C(=N/NC(N)=S)c1cc2ccc(O)cc2oc1=O	6	38	6	8	-5
O=C(CCc1ccc(O)c(O)c1)NNC(=S)NCCc1ccccc1	7	-13	-24	59*	-6
O=c1nc(N/N=C/C=C/c2ccccc2)cn[nH]1	3	-19	11	4	-3
Cc1ccc(OCc2cc(=O)n3cc(C)sc3n2)c(C)c1	1	·	11	3	0
CC(C)[C@@H](C(=O)NCC1CCC(C(=O)O)CC1)n1nnc2ccccc2c1=O (stereo partly specified)	1	-57*	5	-4	7
O=C1CC(Cc2ccccc2)C(=O)N1CCc1ccc2c(c1)OCO2 (stereo unspecified)	2	0	-8	-1	3
COc1cc(C(=O)N2CCN(C(=O)C3CC3)CC2)cc(OC)c1OC	1	0	-42*	-3	-19
O=C1NC(=O)C2C3OC(C(Br)C3Br)C12 (stereo unspecified)	·	0	·	-6	·
Cc1cc[n+](CC(=O)Nc2cc(C(F)(F)F)ccc2Cl)cc1	6	-192*	-1	-33	18
Cc1[nH]n(-c2ccc([N+](=O)[O-])cc2)c(=O)c1C=NCCN1CCN(C(=O)c2ccc(F)cc2)CC1	3	21	2	0	6
SMILES	D1 agonist	DRD3 antagonist	D1 antagonist	DRD3 agonist	D1 potentiator
C/C(=C\c1ccco1)CN1CCN(Cc2ccc(C)o2)C(CCO)C1 (stereo unspecified)	3	-70*	-5	-16	1
CCCC1CCc2c(sc(NC(=O)c3cccs3)c2C(N)=O)C1 (stereo unspecified)	1	-94*	3	20	4
O=C(Cn1ncc2ccsc2c1=O)N1CCN(c2ccc(Cl)cc2)CC1	8	·	-28	3	-3
C=CCNC(=O)c1cccc(NS(=O)(=O)c2ccc(Cl)cc2)c1	2	-5	-13	-7	0
O=C(CN1CCN(c2ccccn2)CC1)N1c2ccccc2CCc2ccccc21	0	-54*	16	1	4
CCCCC(=O)NC(c1ccc(N(C)C)cc1)c1ccc2cccnc2c1O (stereo unspecified)	7	-12	16	17	1
C=CCC[C@H](CCCCC)OC(=O)/C=C/[C@@H](O)[C@H](O)C[C@H](O)CC=C	·	39	·	4	·
CCCCN(C(=O)c1ccccc1Cl)C(CC(C)C)c1nc2ccccc2[nH]1 (stereo unspecified)	·	8	·	48*	·
CCOC(=O)C1(Cc2ccc(OC)cc2)CCN(C(=O)c2sc(C)nc2C)CC1	3	22	-14	-1	1
Cc1ccsc1C(=O)N1CC=C(c2ccccc2)CC1	12	2	-31*	3	5
Cn1c(-c2ccccc2)c(C(=O)CCl)c2ccccc21	4	-51*	-16	-6	-3
CCOC(=O)c1cccc(NC(=O)CCn2nc(C)c3c(C)n(-c4ccccc4)nc3c2=O)c1	1	·	-2	-8	0
COc1ccc(/C=C(/C(=O)c2ccc(Cl)cc2Cl)n2cncn2)cc1	2	-22	2	-2	-4
CCCN1CCN(C(=O)c2ccc3[nH]c(C)c(C)c3c2)CC1	·	-87*	·	-10	·
CC1=C/C(=N\NC(=S)Nc2cccnc2)CC(C)(C)C1	3	-51*	-8	-10	-5
CC1Nc2ncnc(N3CCN(c4ccccc4)CC3)c2N(Cc2ccccc2)C1=O (stereo unspecified)	-1	-110*	-27	-69	-7
Fc1cc(F)c2ncc3c(-c4ccccc4)nn(-c4cccc(Cl)c4)c3c2c1	1	·	2	-12	3
OCCC1CN(Cc2cccc(C(F)(F)F)c2)CCN1Cc1ccccc1 (stereo unspecified)	2	-72*	1	-13	-3
Cc1ccc(N2C(=O)N3[C@H](c4cccc(C)c4)[C@@H]4C(=O)N(Cc5ccccc5)C(=O)[C@@H]4[C@]3(C)C2=O)cc1	4	?	26	0	-6
Cc1ccc(Oc2cc([N+](=O)[O-])cc3c2C(=O)Nc2ccccc2O3)cc1	7	-12	-6	49*	-3
COc1cc(/C=c2\sc3n(c2=O)CCCN=3)ccc1O	3	-8	1	-7	-6
COc1ccc(-n2c(=O)c3c(c4cc(OC)ccc4n3C)n(Cc3cccc(OC)c3)c2=O)cc1	0	·	24	-21	-1
CNc1ccc2ncc(-c3ccccc3C(C)=O)n2n1	·	24	·	8	·
COc1ccccc1N1CCN(c2cc(C)nc3c(-c4ccc(Cl)cc4)c(C)nn23)CC1	1	·	-8	5	-6
Cc1onc(-c2ccccc2)c1C(=O)NNC(=O)c1ccccc1	1	-4	4	1	-6
